# According to ChEMBL document CHEMBL1961873, “Compounds: GSK PKIS; Assays: Nanosyn kinase panel” (2012):
# “And” between values parts separate entries of the source, which are not always exact repeats. Equal entries are not always repeated.
# Legend:
# [1] = molecular target: Serine/threonine-protein kinase MARK2 (Homo sapiens) (UniProt Q7KZI7); settings: at 1 µM
# [2] = molecular target: PAS domain-containing serine/threonine-protein kinase (Homo sapiens) (UniProt Q96RG2); settings: at 0.1 µM
# [3] = molecular target: PAS domain-containing serine/threonine-protein kinase (Homo sapiens) (UniProt Q96RG2); settings: at 1 µM
# [4] = molecular target: Phosphorylase b kinase gamma catalytic chain, skeletal muscle/heart isoform (Homo sapiens) (UniProt Q16816); settings: at 0.1 µM
# Phosphorylase b kinase gamma catalytic chain, skeletal muscle/heart isoform (Homo sapiens), sequence (Q16816 whole entry, looked up, canonical isoform): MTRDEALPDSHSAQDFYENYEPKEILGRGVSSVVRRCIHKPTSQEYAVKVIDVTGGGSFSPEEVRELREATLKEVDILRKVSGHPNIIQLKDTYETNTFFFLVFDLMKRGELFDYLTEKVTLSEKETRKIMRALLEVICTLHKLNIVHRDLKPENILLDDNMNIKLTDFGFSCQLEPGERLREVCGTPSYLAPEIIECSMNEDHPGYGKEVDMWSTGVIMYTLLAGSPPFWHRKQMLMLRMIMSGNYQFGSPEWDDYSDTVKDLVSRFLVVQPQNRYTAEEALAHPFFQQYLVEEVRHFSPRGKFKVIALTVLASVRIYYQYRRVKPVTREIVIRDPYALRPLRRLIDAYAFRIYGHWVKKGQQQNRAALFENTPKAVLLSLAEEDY
# [5] = molecular target: Phosphorylase b kinase gamma catalytic chain, skeletal muscle/heart isoform (Homo sapiens) (UniProt Q16816); settings: at 1 µM
# [6] = molecular target: T1, Phosphorylase b kinase gamma catalytic chain, liver/testis isoform (Homo sapiens) (UniProt P15735); settings: at 0.1 µM
# T1 sequence (whole entry): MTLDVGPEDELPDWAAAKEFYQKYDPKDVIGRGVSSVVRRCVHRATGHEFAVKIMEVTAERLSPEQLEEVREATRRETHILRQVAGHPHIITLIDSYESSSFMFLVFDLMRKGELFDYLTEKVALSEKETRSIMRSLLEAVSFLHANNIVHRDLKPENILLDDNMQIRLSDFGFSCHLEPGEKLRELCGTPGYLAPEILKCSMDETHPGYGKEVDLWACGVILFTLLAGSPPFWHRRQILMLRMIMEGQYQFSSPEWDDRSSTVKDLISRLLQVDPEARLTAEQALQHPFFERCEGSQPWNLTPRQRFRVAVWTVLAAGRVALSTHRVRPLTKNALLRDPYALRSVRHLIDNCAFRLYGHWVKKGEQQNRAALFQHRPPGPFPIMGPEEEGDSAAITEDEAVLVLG
# [7] = molecular target: T1, Phosphorylase b kinase gamma catalytic chain, liver/testis isoform (Homo sapiens); settings: at 1 µM
# [8] = molecular target: Serine/threonine-protein kinase pim-1 (Homo sapiens) (UniProt P11309); settings: at 0.1 µM
# [9] = molecular target: Serine/threonine-protein kinase pim-1 (Homo sapiens) (UniProt P11309); settings: at 1 µM
# [10] = molecular target: Serine/threonine-protein kinase pim-2 (Homo sapiens) (UniProt Q9P1W9); settings: at 0.1 µM
# Serine/threonine-protein kinase pim-2 (Homo sapiens), sequence (Q9P1W9 whole entry, looked up): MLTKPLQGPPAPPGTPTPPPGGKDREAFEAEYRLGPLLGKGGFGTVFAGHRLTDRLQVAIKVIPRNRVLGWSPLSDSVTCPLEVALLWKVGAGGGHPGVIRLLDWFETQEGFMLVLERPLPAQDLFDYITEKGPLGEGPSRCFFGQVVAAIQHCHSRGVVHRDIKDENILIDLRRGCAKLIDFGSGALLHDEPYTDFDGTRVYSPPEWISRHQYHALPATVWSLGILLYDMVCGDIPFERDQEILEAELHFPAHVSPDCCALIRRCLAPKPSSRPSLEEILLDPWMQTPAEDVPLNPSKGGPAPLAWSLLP
# [11] = molecular target: Serine/threonine-protein kinase pim-2 (Homo sapiens) (UniProt Q9P1W9); settings: at 1 µM
# [12] = molecular target: Serine/threonine-protein kinase pim-3 (Homo sapiens) (UniProt Q86V86); settings: at 0.1 µM
# [13] = molecular target: Serine/threonine-protein kinase pim-3 (Homo sapiens) (UniProt Q86V86); settings: at 1 µM
# [14] = molecular target: T2, MAP kinase-activated protein kinase 5 (Homo sapiens) (UniProt Q8IW41); settings: at 0.1 µM
# T2 sequence (whole entry): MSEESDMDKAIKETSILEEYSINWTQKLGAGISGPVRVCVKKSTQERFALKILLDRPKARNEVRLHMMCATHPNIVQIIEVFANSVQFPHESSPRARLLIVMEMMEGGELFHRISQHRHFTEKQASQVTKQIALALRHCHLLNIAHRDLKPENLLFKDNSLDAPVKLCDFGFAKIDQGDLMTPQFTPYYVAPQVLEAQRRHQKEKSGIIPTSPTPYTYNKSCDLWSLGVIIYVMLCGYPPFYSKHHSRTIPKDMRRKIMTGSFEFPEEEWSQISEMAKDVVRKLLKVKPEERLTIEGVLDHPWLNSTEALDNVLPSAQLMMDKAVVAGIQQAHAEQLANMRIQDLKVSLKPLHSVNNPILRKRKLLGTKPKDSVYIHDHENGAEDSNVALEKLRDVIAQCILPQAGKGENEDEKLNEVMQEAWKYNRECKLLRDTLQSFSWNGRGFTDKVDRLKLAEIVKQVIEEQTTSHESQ
# [15] = molecular target: T2, MAP kinase-activated protein kinase 5 (Homo sapiens); settings: at 1 µM
# [16] = molecular target: Serine/threonine-protein kinase SIK1 (Homo sapiens) (UniProt P57059); settings: at 0.1 µM
# Serine/threonine-protein kinase SIK1 (Homo sapiens), sequence (P57059 whole entry): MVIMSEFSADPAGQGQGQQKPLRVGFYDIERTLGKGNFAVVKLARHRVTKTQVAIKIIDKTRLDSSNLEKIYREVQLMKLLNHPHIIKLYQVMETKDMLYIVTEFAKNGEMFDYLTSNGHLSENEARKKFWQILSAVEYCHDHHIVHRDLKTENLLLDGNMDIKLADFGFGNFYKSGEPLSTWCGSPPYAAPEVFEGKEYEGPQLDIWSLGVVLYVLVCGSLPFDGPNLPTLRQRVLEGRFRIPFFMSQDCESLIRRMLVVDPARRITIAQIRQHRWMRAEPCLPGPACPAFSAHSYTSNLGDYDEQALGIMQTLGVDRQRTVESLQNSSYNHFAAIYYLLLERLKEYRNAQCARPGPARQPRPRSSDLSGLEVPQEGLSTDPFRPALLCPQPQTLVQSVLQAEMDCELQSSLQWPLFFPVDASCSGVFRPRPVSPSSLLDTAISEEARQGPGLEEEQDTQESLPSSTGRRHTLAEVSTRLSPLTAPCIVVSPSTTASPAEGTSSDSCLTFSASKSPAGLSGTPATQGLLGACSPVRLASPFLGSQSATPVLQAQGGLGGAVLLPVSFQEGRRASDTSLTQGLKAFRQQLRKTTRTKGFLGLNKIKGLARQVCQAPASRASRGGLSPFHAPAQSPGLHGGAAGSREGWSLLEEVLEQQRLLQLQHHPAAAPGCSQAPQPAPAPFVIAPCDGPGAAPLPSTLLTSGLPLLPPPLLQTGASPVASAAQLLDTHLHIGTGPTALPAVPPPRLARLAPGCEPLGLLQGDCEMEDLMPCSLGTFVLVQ
# [17] = molecular target: Serine/threonine-protein kinase SIK1 (Homo sapiens) (UniProt P57059); settings: at 1 µM
# [18] = molecular target: Serine/threonine-protein kinase SIK2 (Homo sapiens) (UniProt Q9H0K1); settings: at 0.1 µM
# Serine/threonine-protein kinase SIK2 (Homo sapiens), sequence (Q9H0K1 whole entry, looked up): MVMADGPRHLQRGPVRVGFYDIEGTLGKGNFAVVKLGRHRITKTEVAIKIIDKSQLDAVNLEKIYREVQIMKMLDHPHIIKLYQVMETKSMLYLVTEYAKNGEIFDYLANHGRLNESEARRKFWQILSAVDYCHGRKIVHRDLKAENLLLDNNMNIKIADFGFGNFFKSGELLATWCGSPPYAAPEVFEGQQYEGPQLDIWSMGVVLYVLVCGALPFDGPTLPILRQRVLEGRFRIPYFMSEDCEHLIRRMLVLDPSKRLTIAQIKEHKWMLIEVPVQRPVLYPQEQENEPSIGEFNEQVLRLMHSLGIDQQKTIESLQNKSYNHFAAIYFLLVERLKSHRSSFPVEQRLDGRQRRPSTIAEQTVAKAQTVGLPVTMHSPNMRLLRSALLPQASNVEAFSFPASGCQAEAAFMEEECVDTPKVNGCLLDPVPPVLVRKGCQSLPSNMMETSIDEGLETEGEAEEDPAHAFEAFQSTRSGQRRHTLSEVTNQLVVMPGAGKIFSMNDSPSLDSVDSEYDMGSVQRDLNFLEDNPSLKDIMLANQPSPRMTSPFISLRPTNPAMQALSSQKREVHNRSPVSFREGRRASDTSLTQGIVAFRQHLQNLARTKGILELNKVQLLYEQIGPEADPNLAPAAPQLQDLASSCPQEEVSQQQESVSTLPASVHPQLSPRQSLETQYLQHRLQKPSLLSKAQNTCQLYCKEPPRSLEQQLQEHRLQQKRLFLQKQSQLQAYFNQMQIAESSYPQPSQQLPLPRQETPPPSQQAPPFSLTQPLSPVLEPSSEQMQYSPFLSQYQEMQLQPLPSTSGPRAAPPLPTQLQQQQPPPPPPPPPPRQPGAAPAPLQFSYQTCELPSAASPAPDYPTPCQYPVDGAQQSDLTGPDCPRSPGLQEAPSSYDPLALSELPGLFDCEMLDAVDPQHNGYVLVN
# [19] = molecular target: Serine/threonine-protein kinase SIK2 (Homo sapiens) (UniProt Q9H0K1); settings: at 1 µM
# [20] = molecular target: T3, Serine/threonine-protein kinase TBK1 (Homo sapiens) (UniProt Q9UHD2); settings: at 0.1 µM;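 further: values are the mean TBK1 inhibition, taken from the GSK PKIS screening data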
# T3 sequence (whole entry): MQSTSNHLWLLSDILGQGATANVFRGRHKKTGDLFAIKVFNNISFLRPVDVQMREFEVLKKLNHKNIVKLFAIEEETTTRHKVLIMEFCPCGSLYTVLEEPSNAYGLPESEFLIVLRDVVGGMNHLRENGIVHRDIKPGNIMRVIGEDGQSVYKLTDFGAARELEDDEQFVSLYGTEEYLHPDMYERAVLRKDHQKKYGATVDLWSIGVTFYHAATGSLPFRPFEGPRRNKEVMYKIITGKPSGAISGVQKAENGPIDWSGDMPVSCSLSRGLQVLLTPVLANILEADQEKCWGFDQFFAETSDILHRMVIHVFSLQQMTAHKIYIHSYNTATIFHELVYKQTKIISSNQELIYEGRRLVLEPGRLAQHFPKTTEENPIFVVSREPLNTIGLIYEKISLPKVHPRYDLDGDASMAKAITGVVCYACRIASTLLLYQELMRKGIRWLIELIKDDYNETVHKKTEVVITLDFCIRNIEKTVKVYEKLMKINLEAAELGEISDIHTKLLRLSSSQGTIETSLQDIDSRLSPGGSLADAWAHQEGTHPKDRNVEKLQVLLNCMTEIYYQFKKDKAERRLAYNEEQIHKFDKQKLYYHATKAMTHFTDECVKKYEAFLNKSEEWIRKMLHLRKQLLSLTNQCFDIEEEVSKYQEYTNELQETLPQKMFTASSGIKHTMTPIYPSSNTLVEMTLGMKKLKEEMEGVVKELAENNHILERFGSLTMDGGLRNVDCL
# Serine/threonine-protein kinase MARK2 (Homo sapiens), sequence (Q7KZI7 whole entry, the tested form may be a part): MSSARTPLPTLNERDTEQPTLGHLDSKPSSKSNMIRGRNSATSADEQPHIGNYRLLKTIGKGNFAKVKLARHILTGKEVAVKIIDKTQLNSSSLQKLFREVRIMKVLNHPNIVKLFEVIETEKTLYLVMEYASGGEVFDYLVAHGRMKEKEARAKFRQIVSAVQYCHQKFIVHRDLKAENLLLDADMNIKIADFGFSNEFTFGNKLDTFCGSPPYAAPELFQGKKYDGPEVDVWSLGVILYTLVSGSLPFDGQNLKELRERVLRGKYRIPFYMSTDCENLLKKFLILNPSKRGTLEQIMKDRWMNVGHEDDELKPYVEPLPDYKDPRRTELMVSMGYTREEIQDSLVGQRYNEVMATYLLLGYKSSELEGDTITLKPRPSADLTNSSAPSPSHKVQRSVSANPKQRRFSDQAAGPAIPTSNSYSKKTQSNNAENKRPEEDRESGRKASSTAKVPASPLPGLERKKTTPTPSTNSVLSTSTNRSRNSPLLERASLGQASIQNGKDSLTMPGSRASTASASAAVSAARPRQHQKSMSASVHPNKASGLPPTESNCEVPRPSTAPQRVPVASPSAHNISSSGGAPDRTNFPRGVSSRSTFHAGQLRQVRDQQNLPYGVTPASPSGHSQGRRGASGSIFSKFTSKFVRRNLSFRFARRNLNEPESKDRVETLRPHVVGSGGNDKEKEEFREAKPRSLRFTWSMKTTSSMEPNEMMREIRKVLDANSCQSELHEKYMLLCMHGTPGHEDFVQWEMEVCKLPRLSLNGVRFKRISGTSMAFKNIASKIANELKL
# PAS domain-containing serine/threonine-protein kinase (Homo sapiens), sequence (Q96RG2 whole entry, the tested form may be a part, canonical isoform): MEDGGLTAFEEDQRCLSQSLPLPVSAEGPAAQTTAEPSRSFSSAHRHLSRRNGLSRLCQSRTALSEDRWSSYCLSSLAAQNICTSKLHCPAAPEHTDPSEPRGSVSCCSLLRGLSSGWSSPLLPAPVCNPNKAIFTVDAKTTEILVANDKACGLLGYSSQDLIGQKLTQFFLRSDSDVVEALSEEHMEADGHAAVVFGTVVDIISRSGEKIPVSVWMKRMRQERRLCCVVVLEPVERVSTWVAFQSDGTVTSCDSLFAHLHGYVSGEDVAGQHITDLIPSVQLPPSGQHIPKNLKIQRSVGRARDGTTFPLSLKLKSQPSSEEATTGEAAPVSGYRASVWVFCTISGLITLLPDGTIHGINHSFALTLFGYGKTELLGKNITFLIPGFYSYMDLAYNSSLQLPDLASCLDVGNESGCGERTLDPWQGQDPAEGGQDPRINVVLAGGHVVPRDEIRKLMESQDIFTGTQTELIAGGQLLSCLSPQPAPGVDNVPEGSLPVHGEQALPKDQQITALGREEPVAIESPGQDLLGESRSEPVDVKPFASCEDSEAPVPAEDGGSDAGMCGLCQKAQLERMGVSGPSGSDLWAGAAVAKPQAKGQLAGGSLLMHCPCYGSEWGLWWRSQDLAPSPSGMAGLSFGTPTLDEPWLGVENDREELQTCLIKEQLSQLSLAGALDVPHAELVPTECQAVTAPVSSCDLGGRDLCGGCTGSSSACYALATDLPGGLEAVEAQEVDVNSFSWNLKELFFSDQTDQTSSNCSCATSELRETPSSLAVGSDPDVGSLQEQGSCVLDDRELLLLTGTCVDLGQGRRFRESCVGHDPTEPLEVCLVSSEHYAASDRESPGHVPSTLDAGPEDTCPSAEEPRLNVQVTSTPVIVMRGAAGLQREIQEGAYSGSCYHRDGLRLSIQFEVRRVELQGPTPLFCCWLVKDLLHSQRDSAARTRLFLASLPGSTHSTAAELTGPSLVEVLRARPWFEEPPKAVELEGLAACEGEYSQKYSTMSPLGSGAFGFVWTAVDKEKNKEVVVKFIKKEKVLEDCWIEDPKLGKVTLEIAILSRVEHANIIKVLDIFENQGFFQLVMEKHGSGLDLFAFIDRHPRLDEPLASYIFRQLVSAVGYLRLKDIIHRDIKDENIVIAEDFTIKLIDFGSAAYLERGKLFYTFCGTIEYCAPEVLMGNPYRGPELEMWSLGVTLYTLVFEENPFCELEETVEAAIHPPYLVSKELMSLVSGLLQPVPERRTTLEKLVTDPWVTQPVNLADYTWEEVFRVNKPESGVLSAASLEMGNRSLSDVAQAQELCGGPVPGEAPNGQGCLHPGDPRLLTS
SMILES,inhibition [1],inhibition [2],inhibition [3],inhibition [4],inhibition [5],inhibition [6],inhibition [7],inhibition [8],inhibition [9],inhibition [10],inhibition [11],inhibition [12],inhibition [13],inhibition [14],inhibition [15],inhibition [16],inhibition [17],inhibition [18],inhibition [19],inhibition [20]
Cc1cc(O)cc(C)c1/C=C/c1cncc(C(=O)OC(C)(C)C)c1,1.18%,-0.08%,0.02%,3.95%,-7.1%,3.11%,1.25%,0.18%,0.23%,0.32%,1.55%,-1.42%,2.22%,0.68%,1.6%,18.8%,71.9%,10.5%,12.3%,2.04%
COc1ccccc1-c1cc(/C=C2\C(=O)Nc3ncc(Br)cc32)cc(Br)c1O,2.22%,-1.52%,-3.29%,3.58%,7.04%,4.87%,3.85%,0.14%,3.18%,0.1%,-0.06%,-1.67%,-1.54%,1.35%,0.67%,3.09%,9.01%,0.5%,10.4%,0.53%
CC1(C)CC(n2cnc(-c3ccc(F)cc3)c2-c2ccnc(N)n2)CC(C)(C)N1,0.44%,-1.3%,-0.73%,3.51%,2.36%,-0.42%,-1.13%,0.93%,1.49%,0.4%,0.96%,-0.62%,0.93%,0.28%,0.93%,0.72%,3.05%,1.72%,1.15%,0.42%
COc1cccc(Nc2nccc(-c3cnn4ncccc34)n2)c1,21.4%,-0.19%,-1.63%,2.67%,27.6%,4.4%,18.8%,0.85%,6.56%,0.37%,2.39%,2.39%,17.6%,0.42%,3.44%,6.56%,20.8%,4.86%,13.6%,4.06%
O=C(O[C@H]1CN[C@H](C#Cc2cc3ncnc(Nc4ccc(OCc5cccc(F)c5)c(Cl)c4)c3s2)C1)N1CCOCC1,-1.51%,0.31%,0.78%,6.72%,7.76%,7.04%,9.85%,0.79%,0.58%,-0.36%,0.28%,0.37%,1.35%,2.46%,4.32%,2.74%,9.18%,8.56%,11.1%,1.96%
O=C1Nc2ccccc2/C1=C1\CCc2cc(O)ccc21,24%,0.2%,-1.25%,9.05%,40.6%,6.64%,9.59%,2.37%,10.2%,-0.2%,1.46%,-1.28%,3.83%,1.7%,2.07%,2.74%,18.1%,5.12%,21%,1.68%
O=C(Nc1n[nH]c2nnc(-c3cccnc3)cc12)C1CC1,1.5%,1.31%,0.02%,0.1%,-0.03%,-1.23%,-1.9%,26.1%,74.5%,4.25%,28.7%,26.8%,69.7%,0.13%,-0.19%,1.74%,5.12%,1.86%,-1.67%,0.25%
COc1ccc(Nc2ncc(-c3ccccc3)o2)cc1OC,16.8%,0.54%,0.81%,5.28%,28.9%,0.22%,2.01%,1.41%,2.22%,1.11%,1.95%,0.89%,1.57%,-0.17%,-1.05%,2.55%,28.9%,1.69%,39%,-0.12%
CS(=O)(=O)CCNCc1ccc(-c2ccc3ncnc(Nc4ccc(OCc5cccc(C(F)(F)F)c5)cc4)c3c2)o1,5.07%,-1.03%,-1.02%,2.44%,4.94%,5.95%,4.97%,1.96%,3.18%,-0.68%,-0.48%,1.17%,4.36%,1.34%,1.44%,1.69%,7.19%,6.4%,8%,3.15%
CCS(=O)(=O)c1ccc(OC)c(Nc2ncc(-c3cccc(F)c3)o2)c1,2.64%,-0.05%,-0.06%,6.05%,24.7%,6.86%,8.13%,1.98%,4.66%,-0.96%,0.08%,0.31%,3.65%,2.11%,2.01%,7.36%,29.4%,8.6%,36.7%,5.98%
CN1CCC(C(=O)Nc2n[nH]c3nc(-c4ccc(O)cc4)c(Br)cc23)CC1,2.87% and -0.48%,0.12% and 1.36%,1.4% and -0.48%,7.58% and -0.16%,16.1% and 3.32%,4.67% and 1.73%,9.01% and 2.52%,5.3% and 6.07%,34.8% and 33.4%,-0.97% and 1.73%,14.5% and 16.5%,8.95% and 8.97%,48.5% and 44.8%,1.61% and 0.79%,3.66% and 0.86%,3.1% and 1.53%,9.27% and 8.23%,7.89% and -2.04%,9.87% and 5.33%,4.48% and 3.27%
N#Cc1ccc2c(-c3ccnc(NC4CC4)n3)c(-c3ccc(F)cc3)nn2c1,0.62%,1.11%,0.62%,0.42%,2.62%,1.29%,0.44%,-0.01%,-1.52%,-0.15%,0.72%,-0.27%,-0.29%,0.61%,-0.5%,4.86%,23.5%,24.1%,68.9%,1.15%
